Laboratory results taken from publication PMC7862700, “An all-to-all approach to the identification of sequence-specific readers for epigenetic DNA modifications on cytosine”.

Tests used:
Test in all cases: DAPPL (digital affinity profiling via proximity ligation, sequencing); 10 mM Tris-HCl pH 7.5, 50 mM NaCl, 1 mM DTT, 4% glycerol, room temperature, 30 min; GST-TFs on glutathione beads, 16-mer random dsDNA library, 0.1% formaldehyde crosslink after washing; high values mean tight binding
Conditions in all cases: protein: recombinant; tags: N-terminal GST; dsDNA, one strand shown
[1] = molecular target: T1, ERF (Homo sapiens, UniProt P50548 1-548)
T1 sequence: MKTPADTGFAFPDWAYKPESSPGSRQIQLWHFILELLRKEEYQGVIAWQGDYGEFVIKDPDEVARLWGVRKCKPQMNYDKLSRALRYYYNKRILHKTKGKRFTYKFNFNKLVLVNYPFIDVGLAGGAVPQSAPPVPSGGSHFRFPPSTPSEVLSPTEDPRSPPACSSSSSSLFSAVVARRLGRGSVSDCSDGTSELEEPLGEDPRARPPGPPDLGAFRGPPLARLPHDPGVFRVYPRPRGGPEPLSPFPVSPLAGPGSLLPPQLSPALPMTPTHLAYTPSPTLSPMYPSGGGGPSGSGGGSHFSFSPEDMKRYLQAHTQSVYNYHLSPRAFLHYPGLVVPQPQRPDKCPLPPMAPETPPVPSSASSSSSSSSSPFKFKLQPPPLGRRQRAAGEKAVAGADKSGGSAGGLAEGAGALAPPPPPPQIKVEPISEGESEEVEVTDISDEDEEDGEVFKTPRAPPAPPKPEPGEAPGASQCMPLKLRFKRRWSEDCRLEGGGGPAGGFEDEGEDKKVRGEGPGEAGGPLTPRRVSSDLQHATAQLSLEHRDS
Procedure, shortened: (§1)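 Sequencing on an Illumina NextSeq500 followed washing, crosslinking with 0.1% formaldehyde, proximity ligation (BsaI/T4 ligase, 1 h, 37 °C) and PCR amplification of pools that had been incubated for 30 min at room temperature with 200 nmole of a random double-stranded 16-mer DNA library in Tris/NaCl/DTT/glycerol buffer. Each pool held DNA-barcoded human transcription factors, expressed in yeast as GST fusions and captured on glutathione beads, plus a tag-only sample. Binding signal is a hexamer's read frequency for a factor divided by its frequency in the tag-only sample.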

[2] = molecular target: T2, ETV3L (Homo sapiens, UniProt Q6ZN32 1-361)
T2 sequence: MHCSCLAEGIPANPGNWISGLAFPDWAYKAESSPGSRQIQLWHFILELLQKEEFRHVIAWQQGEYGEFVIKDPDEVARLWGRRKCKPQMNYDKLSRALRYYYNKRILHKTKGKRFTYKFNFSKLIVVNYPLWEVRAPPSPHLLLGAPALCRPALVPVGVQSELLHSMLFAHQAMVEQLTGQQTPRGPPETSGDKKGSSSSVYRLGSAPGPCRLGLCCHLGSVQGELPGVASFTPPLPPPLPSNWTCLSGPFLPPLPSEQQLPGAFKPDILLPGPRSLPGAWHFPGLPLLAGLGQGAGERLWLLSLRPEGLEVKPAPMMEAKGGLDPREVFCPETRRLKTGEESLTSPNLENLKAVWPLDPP
Procedure, shortened: as §1

[3] = molecular target: T3, ETS2 (Homo sapiens, UniProt P15036 1-469)
T3 sequence: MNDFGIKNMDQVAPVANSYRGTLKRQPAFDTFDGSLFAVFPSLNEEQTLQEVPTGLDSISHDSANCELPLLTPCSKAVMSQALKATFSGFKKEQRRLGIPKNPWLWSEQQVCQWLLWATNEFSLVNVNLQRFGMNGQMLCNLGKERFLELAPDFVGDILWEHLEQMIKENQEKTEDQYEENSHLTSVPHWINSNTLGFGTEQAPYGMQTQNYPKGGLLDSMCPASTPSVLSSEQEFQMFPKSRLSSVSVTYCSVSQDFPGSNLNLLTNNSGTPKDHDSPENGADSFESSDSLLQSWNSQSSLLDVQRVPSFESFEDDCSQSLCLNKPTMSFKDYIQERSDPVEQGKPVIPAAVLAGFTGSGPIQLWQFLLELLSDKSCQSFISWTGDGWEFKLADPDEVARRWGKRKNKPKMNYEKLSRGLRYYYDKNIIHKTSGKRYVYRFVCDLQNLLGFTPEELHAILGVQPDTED
Procedure, shortened: as §1

[4] = molecular target: T4, SPDEF (Homo sapiens, UniProt O95238 1-335)
T4 sequence: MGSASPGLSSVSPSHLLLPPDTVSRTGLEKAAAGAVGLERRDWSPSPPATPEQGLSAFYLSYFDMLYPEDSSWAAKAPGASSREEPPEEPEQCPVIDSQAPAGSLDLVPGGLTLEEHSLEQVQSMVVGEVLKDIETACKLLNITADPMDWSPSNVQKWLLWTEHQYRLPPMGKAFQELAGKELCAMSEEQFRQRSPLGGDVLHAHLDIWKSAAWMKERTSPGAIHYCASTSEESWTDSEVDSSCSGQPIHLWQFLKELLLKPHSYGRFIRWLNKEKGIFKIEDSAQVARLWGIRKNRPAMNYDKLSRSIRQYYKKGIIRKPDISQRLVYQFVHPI
Procedure, shortened: as §1

[5] = molecular target: T5, ETV7 (Homo sapiens, UniProt Q9Y603 1-341)
T5 sequence: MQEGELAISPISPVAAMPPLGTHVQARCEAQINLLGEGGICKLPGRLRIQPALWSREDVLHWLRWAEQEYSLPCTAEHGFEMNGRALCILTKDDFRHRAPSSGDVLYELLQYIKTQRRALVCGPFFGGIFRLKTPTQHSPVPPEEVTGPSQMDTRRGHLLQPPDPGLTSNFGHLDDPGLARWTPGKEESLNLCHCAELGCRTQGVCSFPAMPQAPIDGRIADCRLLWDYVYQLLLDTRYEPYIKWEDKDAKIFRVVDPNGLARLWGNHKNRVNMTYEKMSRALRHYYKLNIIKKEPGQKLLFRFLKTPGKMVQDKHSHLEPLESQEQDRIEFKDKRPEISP
Procedure, shortened: as §1

[6] = molecular target: T6, ELF5 (Homo sapiens, UniProt Q9UKW6-2 1-255)
T6 sequence: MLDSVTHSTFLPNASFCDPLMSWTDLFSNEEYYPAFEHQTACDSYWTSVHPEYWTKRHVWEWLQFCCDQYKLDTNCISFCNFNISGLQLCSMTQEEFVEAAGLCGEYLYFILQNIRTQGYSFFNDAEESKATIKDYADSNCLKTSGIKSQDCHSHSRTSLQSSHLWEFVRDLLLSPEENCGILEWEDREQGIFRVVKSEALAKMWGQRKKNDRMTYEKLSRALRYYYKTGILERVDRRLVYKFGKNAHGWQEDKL
Procedure, shortened: as §1

[7] = molecular target: T7, ETV3 (Homo sapiens, UniProt P41162-2 1-143)
T7 sequence: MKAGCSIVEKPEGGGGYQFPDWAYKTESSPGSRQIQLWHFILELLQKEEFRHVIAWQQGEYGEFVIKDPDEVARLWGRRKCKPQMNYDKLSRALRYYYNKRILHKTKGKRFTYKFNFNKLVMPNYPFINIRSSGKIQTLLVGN
Procedure, shortened: as §1

[8] = molecular target: ETV6 (Homo sapiens, UniProt P41212 1-452)
ETV6, sequence (P41212 whole entry): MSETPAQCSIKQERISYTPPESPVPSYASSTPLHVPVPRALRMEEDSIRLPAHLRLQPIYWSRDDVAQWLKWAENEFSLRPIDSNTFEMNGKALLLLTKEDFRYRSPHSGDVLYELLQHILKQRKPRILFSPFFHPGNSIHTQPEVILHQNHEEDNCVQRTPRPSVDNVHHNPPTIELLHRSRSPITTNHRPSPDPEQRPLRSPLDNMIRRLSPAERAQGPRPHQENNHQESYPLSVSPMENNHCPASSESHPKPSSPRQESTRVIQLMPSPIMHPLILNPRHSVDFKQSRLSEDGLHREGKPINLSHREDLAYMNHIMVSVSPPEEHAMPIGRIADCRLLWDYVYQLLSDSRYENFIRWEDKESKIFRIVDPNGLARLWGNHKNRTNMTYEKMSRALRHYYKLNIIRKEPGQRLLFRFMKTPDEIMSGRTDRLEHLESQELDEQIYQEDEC
Procedure, shortened: as §1

Sequence	binding signal [1]	binding signal [2]	binding signal [3]	binding signal [4]	binding signal [5]	binding signal [6]	binding signal [7]	binding signal [8]
TTGCGC	1.28 fold enrichment (6-mer frequency, TF over GST control)	1.13 fold enrichment (6-mer frequency, TF over GST control)	1.16 fold enrichment (6-mer frequency, TF over GST control)	1.06 fold enrichment (6-mer frequency, TF over GST control)	1.12 fold enrichment (6-mer frequency, TF over GST control)	1.03 fold enrichment (6-mer frequency, TF over GST control)	1.07 fold enrichment (6-mer frequency, TF over GST control)	1.06 fold enrichment (6-mer frequency, TF over GST control)
GAAGCG	1.29 fold enrichment (6-mer frequency, TF over GST control)	1.32 fold enrichment (6-mer frequency, TF over GST control)	1.33 fold enrichment (6-mer frequency, TF over GST control)	1.29 fold enrichment (6-mer frequency, TF over GST control)	1.36 fold enrichment (6-mer frequency, TF over GST control)	1.35 fold enrichment (6-mer frequency, TF over GST control)	1.36 fold enrichment (6-mer frequency, TF over GST control)	1.43 fold enrichment (6-mer frequency, TF over GST control)
CTAAAG	1.44 fold enrichment (6-mer frequency, TF over GST control)	1.33 fold enrichment (6-mer frequency, TF over GST control)	1.32 fold enrichment (6-mer frequency, TF over GST control)	1.26 fold enrichment (6-mer frequency, TF over GST control)	1.35 fold enrichment (6-mer frequency, TF over GST control)	1.33 fold enrichment (6-mer frequency, TF over GST control)	1.36 fold enrichment (6-mer frequency, TF over GST control)	1.23 fold enrichment (6-mer frequency, TF over GST control)
GCGTCC	1.32 fold enrichment (6-mer frequency, TF over GST control)	1.24 fold enrichment (6-mer frequency, TF over GST control)	1.18 fold enrichment (6-mer frequency, TF over GST control)	1.56 fold enrichment (6-mer frequency, TF over GST control)	1.17 fold enrichment (6-mer frequency, TF over GST control)	1.25 fold enrichment (6-mer frequency, TF over GST control)	1.24 fold enrichment (6-mer frequency, TF over GST control)	1.19 fold enrichment (6-mer frequency, TF over GST control)
CTCAGC	1.1 fold enrichment (6-mer frequency, TF over GST control)	1.36 fold enrichment (6-mer frequency, TF over GST control)	1.22 fold enrichment (6-mer frequency, TF over GST control)	1.15 fold enrichment (6-mer frequency, TF over GST control)	1.21 fold enrichment (6-mer frequency, TF over GST control)	1.08 fold enrichment (6-mer frequency, TF over GST control)	1.32 fold enrichment (6-mer frequency, TF over GST control)	1.2 fold enrichment (6-mer frequency, TF over GST control)
CGCTGC	1.28 fold enrichment (6-mer frequency, TF over GST control)	1.17 fold enrichment (6-mer frequency, TF over GST control)	1.28 fold enrichment (6-mer frequency, TF over GST control)	1.15 fold enrichment (6-mer frequency, TF over GST control)	1.03 fold enrichment (6-mer frequency, TF over GST control)	1.07 fold enrichment (6-mer frequency, TF over GST control)	1.13 fold enrichment (6-mer frequency, TF over GST control)	1.18 fold enrichment (6-mer frequency, TF over GST control)
AAGTTG	1.08 fold enrichment (6-mer frequency, TF over GST control)	1.11 fold enrichment (6-mer frequency, TF over GST control)	1.11 fold enrichment (6-mer frequency, TF over GST control)	1.02 fold enrichment (6-mer frequency, TF over GST control)	1.26 fold enrichment (6-mer frequency, TF over GST control)	1.17 fold enrichment (6-mer frequency, TF over GST control)	1.07 fold enrichment (6-mer frequency, TF over GST control)	1.17 fold enrichment (6-mer frequency, TF over GST control)
CATCTG	1.35 fold enrichment (6-mer frequency, TF over GST control)	1.23 fold enrichment (6-mer frequency, TF over GST control)	1.24 fold enrichment (6-mer frequency, TF over GST control)	1.23 fold enrichment (6-mer frequency, TF over GST control)	1.33 fold enrichment (6-mer frequency, TF over GST control)	1.23 fold enrichment (6-mer frequency, TF over GST control)	1.17 fold enrichment (6-mer frequency, TF over GST control)	1.11 fold enrichment (6-mer frequency, TF over GST control)
